Experimental data as given in PubChem BioAssay (NCATS).
Several values for one entry are separate records, joined by “and”; a condition that tells them apart may be missing. Equal entries are not always repeated. Values without a mark were called inactive. Inconclusive results are not listed. Entries that show only a call come without a potency. Activity calls are given as the source filed them. Unless noted, calls follow the shape of the dose curve; as a rule, active = well fitted curve in the direction sought with a large enough effect; inconclusive = small, poorly fitted or top-dose-only effect, or another doubt; inactive = no such curve, though single readings can be large; an effect the other way counts as inactive or inconclusive.

Tests used:
[1] = Cell Viability - N2a (AID 540); settings: N2a mouse neuroblastoma cell viability; activity change, negative = cytotoxicity: at 92.2 µM (top of the series);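 also: cells exposed to compound for 40 h at 37 °C; nearly all actives have a fitted effect of over 45% in size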
Method in brief: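 First, 1500 N2a cells per well incubate 5 hr at 37 °C; next, compounds are added and incubated 40 hr at 37 °C; finally CellTiter-Glo is added and luminescence read after 20 min, with AC50 derived by Hill modeling.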

[2] = Cellular Toxicity (caspase-3) HUV-EC-C (AID 656)
Method in brief: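 Luminescent Caspase-Glo 3/7 readout after 16 h, 37 °C compound exposure of HUV-EC-C endothelial cells, 1000 per well, complete medium. AC50 derived by Hill fitting, with DMSO as baseline and 100 uM tamoxifen as full activation.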

[3] = Cellular Toxicity (caspase-3) H-4-II-E (AID 663); settings: Potency: caspase-3 activation;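 also: cells exposed to compound for 16 hr before readout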
Method in brief: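 Rat hepatoma H-4-II-E cells (1500/well) plated 5 hr, then exposed to compound titrations for 16 hr at 37 °C. Caspase-Glo 3/7 luminescence read after 20 min at RT; data normalized to DMSO and 100 uM tamoxifen, AC50 from Hill fits.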

[4] = MultiTox-Fluor Cytotoxicity Assay - LYMP1-001 - Dead Cells (AID 946)
Method in brief: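 AC50 from Hill fit of concentration-response; data normalized to DMSO (basal) and 15 uM tetraoctylammonium bromide (100%). LYMP1-001 lymphoblastoid cells, 2500/well, 16 hr compound at 37 C; dead-cell protease fluorescence, Ex/Em 485/520.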

[5] = Cell Viability - LYMP1-002 - Assay at 16 hr (AID 948)
Method in brief: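 ATP luminescence (CellTiter-Glo) was measured after 16 hr compound exposure at 37 C of 2500 lymphoblastoid LYMP1-002 cells per well. Concentration-response curves were fitted with the Hill equation to give AC50.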

[6] = MultiTox-Fluor Cytotoxicity Assay - LYMP1-003 - Live Cells (AID 962);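 also: cytotoxic hits lower the live-cell protease signal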
Method in brief: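 Cells plated at 2500 per well and incubated 5 hr; compounds added and incubated 16 hr at 37 C; MultiTox-Fluor reagent added for 60 min at room temperature; fluorescence of liberated AFC measured at 405/510 nm.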

[7] = Cell Viability - LYMP1-003 - Assay at 24 hr (AID 963)
Method in brief: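 Acute toxicity in LYMP1-003 lymphoblastoid cells: 24 hr compound treatment at 37 C, ATP measured with CellTiter-Glo after 30 min at room temperature. AC50 derived by fitting the Hill equation to qHTS titrations.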

[8] = Cell Viability - LYMP1-003 - Assay at 40 hr (AID 964); also: nearly all actives have a fitted effect of over 60% in size
Method in brief: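 This qHTS cytotoxicity screen treats human lymphoblastoid cells (LYMP1-003) with compounds for 40 hr and quantifies cellular ATP via luciferase luminescence.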

[9] = Cell Viability - LYMP2-011 (AID 969);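 also: cells exposed to compound for 24 hours; nearly all actives have a fitted effect of over 60% in size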; also: potency is read from the fitted curve at half-maximal effect
Method in brief: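 Acute toxicity is scored as a concentration-dependent drop in intracellular ATP of a human lymphoblastoid line after 24 hr treatment. Values are AC50s modeled with the Hill equation.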

[10] = Cell Viability - LYMP2-021 (AID 974);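 also: compound exposure lasts 24 hours at 37 °C; nearly all actives have a fitted effect of over 55% in size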; also: potency is read from the fitted curve at half-maximal effect
Method in brief: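 Concentration-response cytotoxicity in a human lymphoblastoid line: 24 hr treatment at 37 C in complete culture medium, tetraoctylammonium bromide as positive control, luminescent ATP quantitation as viability measure.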

[11] = Cell Viability - LYMP2-023 (AID 975);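 also: cells exposed to compound for 24 hours at 37 °C; nearly all actives have a fitted effect of over 55% in size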; also: potency is read from the fitted curve at half-maximal effect;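 as to activity change, negative = cytotoxicity: cellular ATP measured by luciferase luminescence as viability proxy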
Method in brief: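 Concentration-dependent drop in intracellular ATP measures acute cytotoxicity in a human lymphoblastoid line treated for 24 hours in complete culture medium. AC50 values are taken from Hill-equation fits of qHTS data.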

[12] = Cell Viability - LYMP2-010 (AID 981);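 also: cells exposed to compound for 24 hours at 37 °C; nearly all actives have a fitted effect of over 55% in size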; also: potency is read from the fitted curve at half-maximal effect
Method in brief: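 Acute toxicity is scored as a concentration-dependent loss of cellular ATP in human lymphoblastoid cells after 24 hr compound exposure in complete medium. Tetraoctylammonium bromide is the positive control.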

[13] = Cell Viability - LYMP2-018 (AID 985);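 also: compound exposure lasted 24 hr at 37 °C; nearly all actives have a fitted effect of over 50% in size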; also: potency is read from the fitted curve at half-maximal effect
Method in brief: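 Acute cytotoxicity is scored as a concentration-dependent drop in intracellular ATP after 24 hr exposure of the lymphoblastoid line in complete culture medium, measured by luciferase luminescence. Potency is expressed as AC50 from Hill modelling.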

[14] = Cell Viability - LYMP2-024 (AID 988); also: nearly all actives have a fitted effect of over 60% in size
Method in brief: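 Acute toxicity is measured as concentration-dependent loss of intracellular ATP in a human lymphoblastoid line treated 24 hours at 37 C. Luciferase luminescence quantifies ATP; AC50 values come from standard Hill-equation modelling.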

[15] = qHTS assay for small molecule activators of the p53 signaling pathway (AID 651743; active = well fitted activation curve with a large enough effect in the signal ratio, not every such curve was filed as active; the % refers to the signal ratio); settings: HCT-116 p53RE-bla, beta-lactamase FRET ratio, 16 h; activation: active compounds read high
Method in brief: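 HCT-116 p53RE-bla, 4,000 cells/well; 5 h settle; cpd/DMSO 16 h, 37 C; LiveBLAzer B/G 2 h RT; fluorescence intensity.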

[16] = qHTS assay for small molecule disruptors of the mitochondrial membrane potential - 1 hr assay (AID 651754; calls by dose curve; also: nearly all actives have a fitted effect of over 35% in size; also: potency is read from the fitted curve at half-maximal effect)
Method in brief: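 Steps: seed HepG2 cells and let attach overnight; pin-transfer compound or vehicle; incubate 1 hr at 37C; add Mito-MPS dye for 30 min; read two-channel fluorescence for monomer and aggregate forms.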

[17] = Cellular Toxicity (caspase-3) SHSY5Y (AID 657)
Method in brief: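 Luminescent Caspase-Glo 3/7 read-out, 1 hr room temperature, follows 16 hours of compound treatment of SH-SY5Y cells at 37 °C. Normalization: DMSO basal, 10 uM staurosporine as 100%; AC50 values from Hill-equation concentration-response fits.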

[18] = MultiTox-Fluor Cytotoxicity Assay - LYMP1-002 - Dead Cells (AID 960); also: nearly all actives have a fitted effect of over 60% in size; also: potency is read from the fitted curve at half-maximal effect
Method in brief: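 Acute cytotoxicity in a human lymphoblastoid line is scored as rising dead-cell protease signal after 16 hr exposure at 37 C, measured fluorometrically (485/520).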

[19] = Cell Viability - LYMP2-014 (AID 983); also: nearly all actives have a fitted effect of over 50% in size
Method in brief: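 Decrease in intracellular ATP after 24 hr treatment at 37 C, measured by luciferase luminescence, indicated cytotoxicity. Concentration-response data were fitted with the standard Hill equation to give AC50.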

[20] = Cell Viability - LYMP2-016 (AID 984);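 also: cells exposed to compound for 24 hours at 37 °C; nearly all actives have a fitted effect of over 55% in size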; also: potency is read from the fitted curve at half-maximal effect
Method in brief: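 Cytotoxicity was scored by luminescent ATP content (CellTiter-Glo) after 24 h compound exposure at 37 C of a human lymphoblastoid line at 2500 cells/well. Concentration-response data were fitted to the Hill equation for AC50.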

Structure (SMILES)	Potency [1]	outcome [2]	Potency [3]	outcome [4]	outcome [5]	outcome [6]	outcome [7]	Potency [8]	Potency [9]	Potency [10]	Potency [11]	Potency [12]	Potency [13]	Potency [14]	activation [15]	Potency [16]	outcome [17]	Potency [18]	Potency [19]	Potency [20]
Cc1ccc2c(C)cccc2c1	inactive	inactive	inactive	inactive	inactive	inactive	inactive	inactive	inactive	inactive	inactive	inactive	inactive	inactive	-0.174%	inactive	–	–	–	–
C1CC2OC2CC1C1CO1 (configuration not stated)	inactive	inactive	–	inactive	–	inactive	inactive	inactive	inactive	inactive	inactive	inactive	inactive	inactive	-4.75% and -3.06%	inactive	inactive	inactive	inactive	inactive
O=[N+]([O-])c1ccc(Cl)c(Cl)c1Cl	inactive	–	inactive	inactive	inactive	–	inactive	–	inactive	inactive	inactive	inactive	inactive	inactive	-2.43%	–	–	–	–	inactive
CC(C)CON=O	inactive	inactive	inactive	inactive	inactive	inactive	inactive	inactive	inactive	inactive	inactive	inactive	–	inactive	-2.37%	inactive	inactive	inactive	inactive	inactive
CCCCOC(=O)c1ccccc1N	inactive	inactive	inactive	inactive	inactive	inactive	inactive	inactive	–	inactive	inactive	inactive	–	inactive	–	inactive	inactive	inactive	inactive	inactive
O=Cc1ccc2c(c1)OCO2	inactive	inactive	inactive	inactive	inactive	inactive	inactive	–	inactive	inactive	inactive	–	inactive	–	–	inactive	inactive	inactive	inactive	–
ClC(Br)Br	inactive	inactive	inactive	–	inactive	inactive	–	inactive	inactive	inactive	inactive	inactive	inactive	inactive	6.47%	inactive	inactive	inactive	inactive	inactive
CCNCC	inactive	inactive	inactive	inactive	inactive	inactive	inactive	–	inactive	inactive	inactive	–	inactive	inactive	–	inactive	inactive	inactive	inactive	–
ClCCOCOCCCl	inactive	–	inactive	–	inactive	inactive	inactive	inactive	inactive	inactive	inactive	inactive	inactive	inactive	-4.18%	inactive	inactive	inactive	inactive	inactive
Cc1cnc[nH]1	inactive	inactive	–	inactive	inactive	inactive	inactive	inactive	inactive	inactive	–	inactive	inactive	inactive	-6.55%	inactive	inactive	inactive	inactive	–
OC[P+](CO)(CO)CO	inactive	inactive	inactive	–	–	inactive	inactive	inactive	39.8 µM (active)	12.6 µM (active)	25.1 µM (active)	20 µM (active)	7.94 µM (active)	–	4.85% and 1.14%	inactive	inactive	inactive	–	20 µM (active)
O=NN1CCCCC1	inactive	inactive	inactive	inactive	–	inactive	inactive	inactive	inactive	–	–	inactive	–	inactive	-2.94%	inactive	inactive	inactive	inactive	inactive
O=C(O)C(Cl)(Cl)Br	inactive	–	inactive	–	inactive	inactive	inactive	inactive	inactive	–	–	inactive	inactive	–	-0.303%	inactive	inactive	inactive	inactive	inactive
COC(=O)c1ccccc1N	inactive	inactive	–	inactive	–	inactive	inactive	inactive	inactive	inactive	–	inactive	inactive	inactive	-1.42%	–	inactive	inactive	–	inactive
C=CC=O	inactive	–	inactive	inactive	inactive	inactive	inactive	inactive	inactive	inactive	inactive	–	–	–	-0.485%	–	inactive	–	inactive	inactive
Nc1ccc(-c2ccc(N)cc2)cc1	inactive	inactive	inactive	inactive	inactive	inactive	inactive	inactive	inactive	inactive	inactive	inactive	–	inactive	-1.06%	–	–	inactive	inactive	inactive
C=CC#N	inactive	–	inactive	inactive	inactive	–	–	inactive	inactive	inactive	inactive	inactive	inactive	–	-2.66%	inactive	inactive	inactive	inactive	inactive
CCOP(=O)(OCC)OCC	inactive	inactive	inactive	inactive	inactive	inactive	inactive	inactive	–	inactive	–	inactive	inactive	inactive	2.61% and -1.3%	inactive	–	inactive	–	–

Structure (SMILES)	Potency [1]	outcome [2]	Potency [3]	outcome [4]	outcome [5]	outcome [6]	outcome [7]	Potency [8]	Potency [9]	Potency [10]	Potency [11]	Potency [12]	Potency [13]	Potency [14]	activation [15]	Potency [16]	outcome [17]	Potency [18]	Potency [19]	Potency [20]
c1ccc(C2CO2)cc1 (configuration not stated)	inactive	inactive	inactive	inactive	inactive	–	–	inactive	–	inactive	inactive	inactive	inactive	inactive	-1.82%	inactive	inactive	–	inactive	inactive
NC1CCC(CC2CCC(N)CC2)CC1 (configuration not stated)	inactive	inactive	–	inactive	inactive	inactive	inactive	inactive	inactive	inactive	–	inactive	inactive	–	-3.72% and -4.21%	inactive	inactive	3.98 µM (active)	inactive	inactive
O=Cc1ccc(Cl)cc1Cl	inactive	inactive	–	inactive	inactive	inactive	inactive	–	inactive	–	–	inactive	–	–	-1.2%	inactive	inactive	inactive	inactive	inactive
C=CC(=O)OCCN(C)C	inactive	inactive	inactive	inactive	inactive	inactive	–	inactive	inactive	inactive	inactive	inactive	inactive	inactive	0.0499%	inactive	inactive	inactive	inactive	inactive
CCBr	inactive	inactive	inactive	–	inactive	–	inactive	inactive	inactive	–	inactive	–	inactive	inactive	1.32%	inactive	inactive	inactive	–	–
O=[N+]([O-])c1cc(Cl)c(Cl)cc1Cl	inactive	inactive	inactive	inactive	inactive	–	inactive	inactive	–	inactive	inactive	inactive	inactive	inactive	–	inactive	inactive	inactive	inactive	inactive
c1ccc(OCC2CO2)cc1 (configuration not stated)	inactive	–	inactive	inactive	inactive	–	inactive	inactive	inactive	inactive	inactive	–	inactive	inactive	-2.65%	inactive	inactive	inactive	–	inactive
COC(=O)Nc1cccc(OC(=O)Nc2cccc(C)c2)c1	inactive	inactive	inactive	inactive	inactive	inactive	inactive	inactive	inactive	inactive	–	inactive	inactive	inactive	-2.65%	42.2 µM (active)	inactive	inactive	inactive	inactive
CCCCC#N	inactive	inactive	inactive	inactive	inactive	inactive	inactive	inactive	inactive	inactive	inactive	inactive	inactive	inactive	-7.46%	inactive	inactive	inactive	inactive	–
CC(C)(C)c1ccccc1O	inactive	inactive	inactive	inactive	inactive	inactive	inactive	inactive	inactive	inactive	–	–	inactive	inactive	–	–	inactive	inactive	inactive	inactive
ClCCBr	inactive	inactive	inactive	inactive	inactive	–	inactive	inactive	inactive	inactive	inactive	inactive	–	inactive	0.777%	inactive	inactive	inactive	inactive	inactive
ClP(Cl)(Cl)(Cl)Cl	inactive	inactive	–	inactive	inactive	inactive	inactive	inactive	inactive	–	inactive	–	inactive	inactive	-1.29%	inactive	–	inactive	inactive	inactive
C=CCc1cc(OC)c2c(c1)OCO2	inactive	inactive	inactive	inactive	–	inactive	inactive	–	–	inactive	inactive	inactive	–	–	-0.222%	inactive	inactive	inactive	inactive	inactive
CN=C=O	inactive	inactive	inactive	inactive	inactive	–	–	inactive	inactive	inactive	inactive	inactive	inactive	inactive	-2.98%	inactive	inactive	inactive	inactive	inactive
CCOC(=O)CBr	inactive	inactive	–	inactive	inactive	inactive	inactive	inactive	–	–	inactive	inactive	inactive	inactive	-2.17%	inactive	inactive	inactive	inactive	inactive
Cc1ccccc1[N+](=O)[O-]	inactive	inactive	inactive	inactive	inactive	inactive	inactive	inactive	inactive	inactive	inactive	–	inactive	inactive	1.69%	–	inactive	–	inactive	inactive
Clc1ccc(C(Cl)(Cl)Cl)c(Cl)c1	inactive	inactive	inactive	–	inactive	inactive	inactive	inactive	inactive	inactive	inactive	inactive	inactive	–	-0.0334%	inactive	inactive	inactive	inactive	inactive
